Assay outcomes: PubChem, National Center for Advancing Translational Sciences (NCATS)
Sampled rows, rich in hits. Any-hit rate of the full collection: about 3%.
Nrf2 ARE act = activates Nrf2 signaling | Potency, µM (top dose mostly 46.1 µM), for inactives: at the top dose activation, actives largely listed as activators | hit rate 0.31% among 410,000 | AREc32 ARE-luciferase reporter (MCF7-derived line), luminescence, 24 h | AID 624171; further: potency means the concentration at half of the fitted maximal effect; % of control where 0% means no effect; nearly all actives have a fitted effect of over 65% in size
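AREc32_Fluc, 1000 cells/well, OPTI-MEM + 5% FBS, o/n 37 deg C 5% CO2; 23 nL cpd by pin tool, 24 hr; Steady-Glo 30 min RT, luminescence.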
DRD3 antagonist = D3 dopamine receptor (human) antagonism; P35462; D3R cells, DiscoveRx beta-arrestin luminescence, antagonist mode; hits give low values; max response, negative = inhibition, %; hit rate 2.5% among 360,000; in the data active means max response below about -50%; inconclusive means no clear call, values can overlap the other calls; further: on the % scale 0 is the no-effect control and ±100 the full control effect
Target sequence (P35462 whole entry, looked up): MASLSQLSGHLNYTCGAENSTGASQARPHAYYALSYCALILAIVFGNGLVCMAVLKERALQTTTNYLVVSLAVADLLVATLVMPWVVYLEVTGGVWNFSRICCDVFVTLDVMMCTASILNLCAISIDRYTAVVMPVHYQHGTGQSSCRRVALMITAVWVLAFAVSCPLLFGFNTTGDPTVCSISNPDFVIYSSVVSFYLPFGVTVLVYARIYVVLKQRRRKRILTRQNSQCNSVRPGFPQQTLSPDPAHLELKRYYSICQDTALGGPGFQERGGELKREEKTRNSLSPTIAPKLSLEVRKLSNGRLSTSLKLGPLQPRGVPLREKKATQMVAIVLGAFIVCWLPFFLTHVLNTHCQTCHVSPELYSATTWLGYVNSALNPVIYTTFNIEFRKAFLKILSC
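Cells expressing the human receptor were seeded at 1500 cells/well, incubated overnight at 37 degrees C in 5% CO2, then exposed to library compounds with dopamine controls for 90 minutes at 37 degrees C before luminescent detection.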
D3 ag = activates the human D3 dopamine receptor. P35462. D3R DiscoveRx beta-arrestin cells, luminescence, 90 min. max activation, %. hit rate 0.58% among 410,000. AID 652048; in the data active means max activation above about 30%; further: 0% is about no effect
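Agonist mode: compounds and dopamine controls were applied to plated cells for 90 min at 37 degrees C after an overnight attachment at 1500 cells/well. Luminescent read-out followed 30 - 60 minutes at room temperature with DiscoveRx detection reagent.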
GRP78 ERSR act = inducers of ER stress response in human glioma cells | U87-MG GRP78 promoter luciferase reporter, 16 h | Potency, µM, for inactives: at the highest dose activation, most hits filed as activators | hit rate 0.02% among 420,000 | AID 602332; further: potency means the concentration at half of the fitted maximal effect; series mostly up to about 76 µM; % of control where 0% means no effect; nearly all actives have a fitted effect of over 35% in size
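ERSR induction read as luciferase luminescence (Bright-Glo, 10 min at room temperature) in stably transfected human U87-MG glioma cells exposed to compounds for 16 h, using GRP78 as sensor.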
The depositor's hits bear a star; ? = inconclusive; . = no result shown; ! = a repeat was not active; [ ] = remark or other dose. Unless noted, the call rests on the fitted dose curve; in most records, active means well fitted curve in the direction sought with a large enough effect; inconclusive means small, poorly fitted or top-dose-only effect, or another doubt; inactive means no such curve, though single readings can be large; an effect the other way counts as inactive or inconclusive.

SMILES	Nrf2 ARE act	DRD3 antagonist	D3 ag	GRP78 ERSR act
CSc1cccc(NC(=S)N(CCC(C)C)C2CCN(C(C)C)CC2)c1	4%	-85*	-16	4%
COc1cc(CNc2ccc3[nH]c(=O)[nH]c3c2)ccc1OCc1ccc(F)cc1Cl	4%	17	35*!	-4%
C/C(=C\c1ccccc1)CN1CCN(c2ccccc2F)CC1	0%	-82*	-29	0%
Cc1noc(-c2ccc(N3CCC(C)CC3)c([N+](=O)[O-])c2)n1	4%	.	-5	-1%
Cc1ccc(S(=O)(=O)N2CCN(S(=O)(=O)c3ccccc3)C2)cc1	-1%	-51*	3	2%
CCCc1[nH]nc2c1C(c1ccsc1)C(C#N)=C(N)O2 (centres undefined)	3%	8	4	-4%
Cc1nn(C(C)C)c(C)c1CN1CCC(C(=O)Nc2cccc(-c3cccc(F)c3)c2)CC1	5%	-53*	-19	-4%
COc1cc(/C=N/n2c(=S)[nH]nc(C)c2=O)cc([N+](=O)[O-])c1O	0%	-15	-12	-4%
S=C(c1ccc(Br)cc1)N1CCN(Cc2ccccc2)CC1	-1%	-78*	-44	-2%
O=C(Nc1cccc(Cl)c1)OCCN1CCN(Cc2ccccc2)CCC1=O	1%	-17	34*	-5%
CCC(NC(C)C)C(O)c1ccc(O)c(O)c1 (centres undefined)	22%	30	34*!	-3%
Cc1oc2cc3oc(=O)c(CCC(=O)N(C)CC(=O)O)c(C)c3cc2c1C	0%	-67*	3	-4%
Nc1c(C(=O)O)ccc2c1C(=O)c1ccccc1C2=O	1%	?	-11	4%
CC(CCc1ccccc1)NC(=O)CN(C)Cc1ccccc1F (centres undefined)	2%	-1	41*	2%
O=C(CSc1nnc(-c2cnccn2)n1Cc1ccco1)c1ccc(Cl)cc1	?	-63*	-9	0%
C[C@H]1CNC(=O)c2c(C(=O)N3CCN(C(=O)OC(C)(C)C)CC3)ncn21	0%	-55*	-13	-4%
COc1ccccc1N1CCN(C2CCCN(C(=O)c3ccoc3C)C2)CC1 (centres undefined)	0%	-25	-28	-6%
CCOC(=O)/C(=C/c1ccc(OC(=O)c2ccncc2)cc1)C(C)=O	0%	10	2	-1%
O=C(CCC1N=C2c3ccccc3N=C(SCC(=O)Nc3ccccc3F)N2C1=O)NCc1ccco1 (centres undefined)	3%	.	9	1%
CN1CCC(=C2c3ccccc3CC(=O)c3sccc32)CC1	1%	-98*	-21	-4%
CCc1ccc(S(=O)(=O)c2nnn3c2nc(Nc2ccc(C)c(Cl)c2)c2sccc23)cc1	0%	.	0	-3%
COc1ccccc1C1CN(CC(=O)NCC2OCCc3ccccc32)Cc2ccccc2O1 (centres undefined)	.	.	.	-3%
O=S1(=O)CCOCCCN1Cc1ccc(F)cc1	.	.	.	-2%
Cc1ccc(OCCCCn2cnc3ccccc32)c(C)c1	0%	-57*	2	12%
O=C(Nc1nc(-c2ccccc2)c(-c2ccccc2)o1)c1ccc(F)cc1	2%	-100*	-28	-6%
SMILES	Nrf2 ARE act	DRD3 antagonist	D3 ag	GRP78 ERSR act
OCCN(CCO)c1ccc(/C=C/c2ccnc3ccccc23)cc1	.	.	.	2%
CCN(C(=O)Cn1nnc2sc(-c3ccccc3)cc2c1=O)c1cccc(C)c1	4.5µM*	.	8	.
CNC[C@@H]1CC[C@@H](N)[C@@H](O[C@H]2[C@H](O)[C@@H](O[C@H]3OC[C@](C)(O)[C@H](NC)[C@H]3O)[C@H](N)C[C@@H]2N)O1	.	.	2	-4%
COc1cccc(NC(=O)C(Sc2nnc(Nc3ccccc3C)s2)c2ccccc2)c1 (centres undefined)	0%	-54*	-11	-3%
Cc1cc(N2CCN(C)CC2)nc(=S)[nH]1	0%	-81*	-17	-1%
CCOc1ccc(C2C(C#N)=C(N)Oc3cc(C)n(Cc4ccco4)c(=O)c32)cc1OC (centres undefined)	2%	-53*	3	-5%
COc1ccc(OC)c(-c2cc(Cl)c3c(c2)CC(CNC(=O)[C@@H]2CCCN2C(C)=O)O3)c1 (some centres undefined)	.	.	.	-3%
COc1cc(=O)n2c(c1C(=O)N(C)Cc1nonc1C)CCN(Cc1cc(C)ccc1C)CC2	.	.	.	-2%
Cc1ccc2nc(SCC(=O)Nc3cccc([N+](=O)[O-])c3)[nH]c2c1	1%	-52*	-18	-2%
O=[N+]([O-])c1ccc(N2CCN(CCO)CC2)cc1Sc1ccccn1	0%	-3	-5	0%
CCN1C(=O)/C(=c2\o/c(=C3\C=Cc4ccccc4N3CC)c(=O)n2CC)SC1=S	11%	-5	2	-4%
COc1ccc(N(C(=O)c2cc3ccccc3oc2=O)C2C=CS(=O)(=O)C2)cc1 (centres undefined)	18µM*	-5	-2	1%
CCN1CCN(CC(O)COCc2ccccc2)CC1 (centres undefined)	-1%	2	-4	1%
O=c1ccc2ccccc2[nH]1	.	.	.	-9%
CCCC(=O)O[C@]1(C(=O)COC(=O)CC)[C@@H](C)C[C@H]2[C@@H]3CCC4=CC(=O)C=C[C@@]4(C)[C@@]3(F)[C@H](O)C[C@@]21C	.	.	.	-3%
CCC(CC)C1C(C#N)=C(N)SC(N)=C1C#N	1%	-60*	0	-4%
O=C(Cc1cccc(NC(=O)C2CCCN(C(=O)CCc3ccccc3)C2)c1)Nc1ccc(C(=O)N2CCCCC2)cc1 (centres undefined)	4%	-52*	-34	-2%
COc1ccc(N2CCN(CCCn3c(=S)[nH]c4ccccc4c3=O)CC2)cc1	0%	-75*	-3	-3%
COc1cc(/C=N/Nc2nc(Nc3ccccc3)nc(-n3nc(C)cc3C)n2)cc(OC)c1OC	-3%	1	17	-3%
Cc1cc(C)n2nc(-c3ccco3)nc2n1	13µM*	-2	-10	5%
Cc1ccc(C(=O)Nc2ccc3c(c2)N(C)C(=O)c2ccccc2S3)cc1F	0%	.	-15	-6%
Cc1ccc(S(=O)(=O)N(C)CC(=O)N2CCN(Cc3ccc4c(c3)OCO4)CC2)cc1	0%	-10	-22	-2%
CCOC(=O)[C@H]1[C@H]2COc3ccc(OC)cc3[C@@H]2N2C(=O)CN(Cc3ccco3)C(=O)[C@@]12C	-1%	-11	-27	-4%
CC1CCc2nc3ccccc3c(C(=O)OCC(=O)NC3CCS(=O)(=O)C3)c2C1 (centres undefined)	0%	5	1	-1%
Cc1cc(/C=N/n2cnnc2)c(O)c([N+](=O)[O-])c1	0%	-63*	-20	-4%
COc1ccnc(CSC(N)=Nc2ccccc2C(F)(F)F)c1	16%	-10	-11	0%
Cn1c(SCc2nc(-c3ccc(Cl)cc3)no2)nnc1-c1cccs1	1%	12	-13	-3%
